Measured values published in PubChem BioAssay AID493194 (Broad Institute, 2011).
Potency and affinity values are given separately. Results filed as inconclusive are left out. Entries that show only a call come without a potency. Activity calls are given as the source filed them.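 How the source made its calls: active means a valid curve of falling signal whose half-effect concentration is at most ten times the top tested dose; inconclusive means flat curve at 30 to 70% inhibition, or poor fit; inactive means signal rise, flat within 30%, or potency beyond limit.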

Molecular target: Scavenger receptor class B member 1 (Mus musculus) (UniProt Q61009)
Sequence (Q61009 whole entry, looked up): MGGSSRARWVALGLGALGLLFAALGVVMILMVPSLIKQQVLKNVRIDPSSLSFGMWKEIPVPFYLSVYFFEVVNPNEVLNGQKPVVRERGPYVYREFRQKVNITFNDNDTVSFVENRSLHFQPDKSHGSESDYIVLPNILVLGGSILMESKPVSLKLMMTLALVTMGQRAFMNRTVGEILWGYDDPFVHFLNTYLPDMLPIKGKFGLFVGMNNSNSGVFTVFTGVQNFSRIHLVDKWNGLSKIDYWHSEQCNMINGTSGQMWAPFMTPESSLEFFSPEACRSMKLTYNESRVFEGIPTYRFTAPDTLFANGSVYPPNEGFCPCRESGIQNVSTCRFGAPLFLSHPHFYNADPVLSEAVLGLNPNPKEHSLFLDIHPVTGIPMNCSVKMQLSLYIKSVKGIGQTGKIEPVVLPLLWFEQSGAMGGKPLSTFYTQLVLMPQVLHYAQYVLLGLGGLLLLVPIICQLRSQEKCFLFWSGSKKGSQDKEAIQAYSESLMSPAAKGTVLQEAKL
Experiment: inhibitors of SR-BI mediated HDL lipid uptake, dose response, ldlA[mSR-BI] cells, fluorescence, cherry pick (AID 493194);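 further: CHO cells lacking LDL receptor and overexpressing mouse SR-BI; cellular uptake of fluorescently labeled HDL measured as cell fluorescence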

| SMILES | outcome |
| --- | --- |
| CCCc1cc(-c2[nH]ncc2-c2ccc(C(=O)OCC)o2)c(O)cc1O | inactive |
| O=C1[C@@H]2Cc3c([nH]c4ccccc34)C(c3cccc([N+](=O)[O-])c3)N2C(=O)CN1CCCO (some centres undefined) | inactive |
| Cc1ccc(C)c(N2CCN(CCCNC(=O)Cn3c(=O)c4cccn4c4cccnc43)CC2)c1 | inactive |
| N#Cc1ccc(Nc2nc(-c3ccc(O)cc3O)cs2)cc1C(F)(F)F | inactive |
| CSc1ccccc1OCc1cc(C(=O)N(C)Cc2c(C)n[nH]c2C)no1 | inactive |
| CCCOc1ccc(C(=O)Nc2ccc(S(=O)(=O)N3C[C@@H]4C[C@@H](C3)c3cccc(=O)n3C4)cc2)cc1 | inactive |
| Cc1cc(NC(=O)Nc2ccccc2)n(-c2ccccc2)n1 | inactive |
| COc1cc(C(=S)N2CCCC2)ccc1OC(=O)c1ccc(Cl)cc1[N+](=O)[O-] | inactive |
| CCOc1ccccc1CNC(=O)C1CCN(C(=O)c2sccc2-n2cccc2)CC1 | inactive |
| COc1cc(/C=C/C(=O)OCC(=O)c2ccc[nH]2)cc(OC)c1OC | inactive |
| CCOC(=O)c1[nH]c2c(c1C)C(=O)CC(c1ccc(F)cc1)C2 (centres undefined) | inactive |
| Cc1ccc(S(=O)(=O)N2CCC(C(=O)NNC(=O)c3cccnc3)CC2)cc1 | inactive |
| CC(=O)Nc1nc(-c2ccccc2)nc(-c2ccccc2OC(C)=O)n1 | inactive |
| O=C(CN1CCN(CC(=O)Nc2ccc3c(c2)OC2(CCCCC2)O3)CC1)Nc1cccc(F)c1 | inactive |
| CCCC(=O)N1c2ccc(-c3csc(N)n3)cc2CC1C (centres undefined) | inactive |
| CCCCC(c1nnnn1CC1CCCO1)N1CCN(c2cc(Cl)ccc2C)CC1 (centres undefined) | inactive |
| COc1cc([N+](=O)[O-])ccc1NC(=O)NCC1CCN(Cc2ccc(Cl)cc2)CC1 | inactive |
| Cc1nc2c(cnn2-c2ccccc2Cl)c(=O)n1-c1ccc(N2CCC(C)CC2)cc1 | inactive |
| O=C(C1=COCCO1)N(Cc1nnc(-c2ccccc2Cl)o1)C1CC1 | inactive |
| CNc1nc(-c2ccc3c(c2)CCN3C(=O)CC(C)(C)C)c(C)s1 | inactive |
| CC(=O)Nc1ccc(S(=O)(=O)N2CCC(C(=O)NCCC(=O)NCc3ccccc3)CC2)cc1 | inactive |
| Cc1ccsc1-c1nc(-c2ccccc2)c(-c2ccccc2)[nH]1 | inactive |
| CCOC(=O)c1c(C)n(-c2ccc(C)cc2)c2c(CC(C)=O)c(Br)c(OC)c(O)c12 | inactive |
| Cc1c(C(=O)OCC2CCCO2)[nH]c2c1C(=O)CC(c1ccco1)C2 (centres undefined) | inactive |
